MOR-DOR ag = agonists of OPRM1-OPRD1 heterodimerization, primary screen, cell-based, luminescence; cells; activation, % at 9.3 µM; actives 0.3% (n = 340,000); AID 504326, 2011; in the data active means activation above about 18%;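 further: 0% = vehicle-treated cells and 100% = reference agonist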
Target sequence (P35372 whole entry, looked up): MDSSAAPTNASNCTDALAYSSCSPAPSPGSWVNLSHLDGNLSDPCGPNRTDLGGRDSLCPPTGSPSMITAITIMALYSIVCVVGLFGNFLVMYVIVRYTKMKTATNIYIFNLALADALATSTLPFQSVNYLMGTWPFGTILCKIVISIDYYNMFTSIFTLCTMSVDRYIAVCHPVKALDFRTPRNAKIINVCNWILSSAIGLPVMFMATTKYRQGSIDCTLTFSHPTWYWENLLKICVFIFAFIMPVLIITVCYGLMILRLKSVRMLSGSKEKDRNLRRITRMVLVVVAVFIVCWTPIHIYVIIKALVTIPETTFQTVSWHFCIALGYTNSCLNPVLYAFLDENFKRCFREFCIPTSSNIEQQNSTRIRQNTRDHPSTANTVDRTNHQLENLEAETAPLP
Target sequence (P41143 whole entry, looked up): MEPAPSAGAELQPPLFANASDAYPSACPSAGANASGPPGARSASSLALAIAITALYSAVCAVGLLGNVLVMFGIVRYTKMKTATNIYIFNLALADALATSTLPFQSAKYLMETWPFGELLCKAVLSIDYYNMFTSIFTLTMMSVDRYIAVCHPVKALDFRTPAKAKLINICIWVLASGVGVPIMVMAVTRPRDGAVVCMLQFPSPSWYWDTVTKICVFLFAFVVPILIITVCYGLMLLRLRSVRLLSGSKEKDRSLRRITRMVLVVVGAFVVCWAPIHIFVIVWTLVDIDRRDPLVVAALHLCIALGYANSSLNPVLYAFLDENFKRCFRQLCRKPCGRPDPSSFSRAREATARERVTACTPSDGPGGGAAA
MsrA inhibitor = bovine MsrA enzyme inhibitors, primary screen, biochemical, absorbance, HTS; Methionine sulfoxide reductase A (Bos taurus); purified bovine MsrA, absorbance read-out; inhibition, % at 15.5 µM; actives 0.75% (n = 360,000); AID 651718, 2012; in the data active means inhibition above about 4.5%;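 further: 0% = vehicle wells with enzyme and 100% = reference inhibitor wells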
HTR5A inv ctr = HTR5A inverse agonists in luminescence cell assay, primary screen, counter-screen for OPRM1-OPRD1 heterodimer inverse agonist project, full-deck HTS. 5-hydroxytryptamine receptor 5A (Homo sapiens), P47898. HTR5A cell line, inverse agonism. inhibition, % at 9.3 µM. actives 0.083% (n = 340,000). AID 504634, 2011; in the data active means inhibition mostly above about 23%, no sharp cut-off; inactive means mostly below about 18%;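 further: 0% = cells with DMSO and 100% = no-cell wells with DMSO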
HTR5A ag = HTR5A agonists in luminescence cell assay, primary screen, counter-screen for OPRM1-OPRD1 heterodimer agonist project, full-deck HTS; 5-hydroxytryptamine receptor 5A (Homo sapiens), P47898; activation, % at 9.3 µM; cell-based; actives 0.61% (n = 340,000); in the data active means activation mostly above about 9.5%, no sharp cut-off; inactive means mostly below about 7.6%;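 further: 0% = cells with vehicle only and 100% = reference agonist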
bovine MsrA act = bovine MsrA enzyme activators, primary screen, biochemical, absorbance, HTS; Methionine sulfoxide reductase A (Bos taurus); actives 0.3% (n = 360,000); activation, % at 10.6 µM; purified bovine MsrA, absorbance read-out; AID 602163, 2012; in the data active means activation above about 7.5%;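 further: 0% = vehicle and 100% = reference activator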
MOR-DOR inv ag = inverse agonists of MOR-DOR heterodimerization, primary screen, cell-based, luminescence | Mu-type opioid receptor (Homo sapiens) + Delta-type opioid receptor (Homo sapiens), … | cell-based MOR-DOR heterodimer luminescence, inverse agonism | inhibition, % at 9.3 µM | actives 0.21% (n = 340,000); in the data active means inhibition above about 22%, passing the limit was not always enough;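 further: 0% = cells with DMSO and 100% = wells without cells with DMSO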
MsrA act confirm = bovine MsrA activators, retest, confirmation, biochemical, absorbance, HTS; shares compounds with bovine MsrA act; purified bovine MsrA, absorbance read-out; actives 12% (n = 1,000); activation, % at 10.6 µM; in the data active means activation above about 4%;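 further: enzyme coupled to thioredoxin and thioredoxin reductase with NADPH; 0% = vehicle wells and 100% = reference activator wells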
Active calls of the source: *; x = not tested or not shown. Compounds with a hit are over-represented: about 1.9% of the library has one in this group of screens.

SMILES	MOR-DOR ag	MsrA inhibitor	HTR5A inv ctr	HTR5A ag	bovine MsrA act	MOR-DOR inv ag	MsrA act confirm
O=C1c2ccccc2C(=O)c2[nH]c(=O)[nH]c21	3	1	-10	2	15*	-17	4
Cc1snc(S(=O)(=O)/C(C#N)=N\Nc2ccccc2)c1C#N	-2	3	-13	5	-1	12	x
CCCCC(=O)NNC(=S)NC(=O)c1cccc([N+](=O)[O-])c1	-2	1	-7	2	11*	11	1
O=c1c2ccc([N+](=O)[O-])cc2ncn1CCOc1cccc(Br)c1	7	0	-11	1	7.8*	-32	-2
COC(=O)C1=C(C)N(Cc2ccc(C(F)(F)F)cc2)C(=NCc2ccc(C(F)(F)F)cc2)NC1c1ccc(F)cc1 (stereo not given)	x	-2	x	x	x	x	x
COC(=O)Cn1nnc(N2CCOCC2)n1	x	-1	x	x	8.0*	x	1
CCc1nnc(N/N=C/c2cccs2)n1N	3	2	-20	4	8.1*	-18	-2
COc1ccc(C(=O)Nc2nc(C)c(C(=O)N(C)C)s2)cc1OC	-1	2	-8	1	1	8	x
COc1ccc(CNC(=O)[C@@H](Cc2ccccc2)NC(=O)[C@H]2O[C@@H](n3cnc4c(=O)[nH]c(N)nc43)[C@H](O)[C@@H]2O)cc1	x	0	x	x	x	x	x
COc1ccc(C(=O)Nc2ccccc2C(=O)Nc2ccccc2C(=O)O)cc1	-2	1	11	3	-3	11	x
Cc1ccc(C(=O)NC(=S)NNC(=O)CC#N)cc1	2	0	12	-5	7.8*	-12	4.1*
CCOC(=O)Nc1ccc2c(c1)N(C(=O)CN(CC)CC)c1ccccc1C=C2	-1	-1	6	-2	7.9*	8	0
CCc1cc2c(=O)n(CCC(C)C)c(=S)[nH]c2s1	-3	1	19	-1	15*	13	-1
Cc1cccc2cc3cccc(C)c3nc12	1	0	-3	1	8.9*	-5	0
Fc1ccc(-c2csc(=S)[nH]2)cc1	-1	2	7	-3	8.0*	3	1
Cc1c(C)n(CCc2ccccc2)c2ncnc(NCCO)c12	-2	0	0	0	10.0*	11	-1
COc1ccc(/C=N/Nc2cc(C)nc3ccc(OC)cc23)c(OC)c1	16	-1	-15	4	-2	-76	x
Cc1cccc(NCc2ccccc2O)c1C	9	0	0	3	15*	-52	-1
C[C@@H]1CN([C@@H](C)CO)C(=O)c2ccccc2-c2ccccc2CO[C@@H]1CN(C)Cc1ccc(Cl)c(Cl)c1	x	1	x	x	x	x	x
CCCC(=O)Nc1ccc2c(c1)nc(CN1CCN(C(=O)OCC)CC1)n2C	-2	1	-19	5	-7	10	x
CN1/C(=C\C(=S)Nc2ccccc2)C(C)(C)c2ccccc21	-1	0	8	-3	9.0*	3	-4
Cc1cccc(NC2=C/C(=N/S(=O)(=O)c3cccs3)c3ccccc3C2=O)c1	11	-1	-6	2	0	-56	x
Cn1cc(CC(=O)Nc2ccc(Nc3cccnc3)c(Br)c2)c2ccccc21	x	0	x	x	x	x	x
CC(=O)N1CCN(c2ccc(N3CCN(Cc4ccccc4)[C@@H](C)C3)c(C)c2)[C@H](C)C1	x	1	x	x	x	x	x
O=C1c2ccccc2C(=O)c2[nH]cnc21	1	0	-15	4	12*	-7	6.7*
SMILES	MOR-DOR ag	MsrA inhibitor	HTR5A inv ctr	HTR5A ag	bovine MsrA act	MOR-DOR inv ag	MsrA act confirm
N#CC(c1nc2ccccc2nc1N1CCCC1)S(=O)(=O)c1cccs1 (stereo not given)	5	3	-2	1	10.0*	-26	-3
CN1CCN(C(=O)c2c(NC(=O)c3ccco3)sc3c2CCC(C(C)(C)C)C3)CC1 (stereo not given)	-2	-1	11	3	-4	13	x
CCC(=O)N1Cc2cc(C(=O)NCC(F)(F)F)nc(-c3cccc(-c4cncnc4)c3)c2[C@@H]1CCO	x	-2	x	x	8.2*	x	-5
CCc1nc2ccc(C(=O)Nc3ccc(NC(C)=O)cc3)cn2c1N(C)CCC(C)C	x	-1	x	x	8.8*	x	-1
COc1ccc(-n2cc(CNC3CCC(O)CC3)c(-c3cccc(F)c3)n2)cc1 (stereo not given)	0	0	-7	2	-1	0	x
CCN(CC(=O)Nc1c(F)cccc1F)C(=O)CC1CCCCC1	0	0	1	0	-2	2	x
Nc1ncnc2[nH]c(=S)[nH]c12	-2	0	9	-2	11*	7	1
Cc1ccccc1C(=O)NNC(=S)NC(=O)COc1ccccc1	-2	0	6	-1	13*	10	0
O=C(C1CCN(S(=O)(=O)c2ccccc2F)CC1)N1CCc2ccccc21	-3	-2	-2	-1	8.8*	13	-1
COC(=O)N1C[C@H](O)[C@H](O)C[C@@H]1c1ccccc1Br	x	-1	x	x	x	x	x
C=CCn1c(N)c(C(=O)NCc2cccnc2)sc1=S	-1	4	-12	1	8.8*	6	0
CC(=O)Nc1ccc(NC(=O)CC(C)n2ccnc2)cc1 (stereo not given)	-3	0	3	-1	8.5*	15	0
O[C@@H](Cc1ccccc1)[C@@H](/C=C/c1ccccc1)NCCc1ccccc1	x	0	x	x	x	x	x
COCCCNC(=O)C[C@H]1C[C@@]2(C(=O)OC)C(=C[C@H](C(C)(C)C)O[C@@H]2C)N(CCc2ccc(OC)c(OC)c2)C1=O	x	0	x	x	x	x	x
COc1ccc(-n2cc(CN3CCC(OC)CC3)c(-c3cccc(F)c3)n2)cc1	-3	0	-8	3	8.2*	14	-4
Cc1cc(Nc2nc3ccccc3[nH]c2=O)n(-c2ccccc2)n1	2	1	-27	-5	0	-12	x
CC1=CC(O)(c2ccccn2)P(=O)(c2ccccc2)C=C1C (stereo not given)	x	1	x	x	x	x	x
COc1ccc(NS(=O)(=O)c2cc(NS(=O)(=O)c3cc(C(=O)O)ccc3OC)ccc2C)cc1	-5	0	13	-7	-2	20	x
CO[C@@H]1[C@H](O)CC[C@]2(O)CN(c3ccc(F)cc3)[C@](C)([C@H](O)CC=C(C)C)[C@@H]12	x	0	x	x	x	x	x
CC(C)(C)OC(=O)N1CCC2CCN(S(=O)(=O)c3ccccc3)CC21 (stereo not given)	x	0	x	x	x	x	x
OCCNCCSc1ccc(Cl)cc1	0	-1	-20	7	9.3*	2	0
CCc1c(-c2cccc(F)c2)ncn1CCc1ccccc1OC	x	0	x	x	x	x	x

Bioassay records as filed in PubChem BioAssay.
